Structures are written as SMILES. Several values for one entry are separate records, joined by “and”; a condition that tells them apart may be missing. Identical values can stand only once. This is part of a sample that, as a whole, favours compounds with a hit. Of some 79,000 tested, about 15% had one in any assay. A structure can be active in one record and inactive in another. Activity calls are given as the source filed them. Cut-off read from the data, not from the text of the source: active = growth inhibition above about 70%; inactive = the rest.

The nature of one test: NCI Yeast Anticancer Drug Screen. Data for the rad50 strain (AID 155).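 Note: 0% = growth of vehicle-only cultures of the same strain.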 The following applies: S. cerevisiae rad50 strain growth inhibition; at 50.0 µM; stronger effect = higher value. The method, boiled down: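 Yeast carrying a defined DNA repair defect were exposed to test compounds, and growth was compared with vehicle-treated controls to give percent inhibition.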
Regarding `COc1ccc2[nH]c3c(C)c4ccncc4c(C)c3c2c1`, the growth inhibition is 92.6% (active) and 99% (active).

Turning to `CC(=O)OC1OC(CI)C(OC(C)=O)C(OC(C)=O)C1OC(C)=O` (stereo unspecified), the growth inhibition was 16.1% (inactive) and 5.95% (inactive).

Consider `Cc1cc(NS(=O)(=O)c2ccc(N=Nc3cc(N=Nc4ccc(S(=O)(=O)Nc5cc(C)nc(C)n5)cc4)c4c(NC(=O)C(Cl)Cl)cccc4c3OC(=O)C(Cl)Cl)cc2)nc(C)n1` (tested in a mixture with another compound), for which the growth inhibition is 29.9% (inactive) and 73.2% (active).

Consider `Oc1cc2c(cc1C(c1ccc3c(c1)OCO3)N1CCN(C(c3ccc4c(c3)OCO4)c3cc4c(cc3O)OCO4)CC1)OCO2` (stereo unspecified), for which the growth inhibition is 81.9% (active).

With `O=[N+]([O-])c1ccc(N/N=C/CC(O)(C(F)(F)F)C(F)(F)F)c([N+](=O)[O-])c1`, the growth inhibition was 88.6% (active).

Take `CCCc1cc(=O)oc2c3c(c4c(c12)OC(C)(C)CC4)O[C@@H](C)[C@H](C)[C@H]3O`: the growth inhibition was -6.95% (inactive) and 80.1% (active).

As for `O=Cc1cc(Br)ccc1O`, the growth inhibition is 88.7% (active) and 95.2% (active).

Turning to `Cc1n(-c2ccccc2)c2c([n+]1Cc1ccc([N+](=O)[O-])cc1)C(=O)c1ccccc1C2=O`, the growth inhibition was 85.2% (active).

Consider `Nc1ncnc2c1ncn2CCCl`, for which the growth inhibition was 8.2% (inactive).

For the molecule `CN(C)CCCN=c1c2ccccc2n(O)c2cccc([N+](=O)[O-])c12`, the growth inhibition is 72.5% (active).

On to `CCOc1ccc2ccccc2c1C(Cc1ccc(Cl)cc1)NCCO` (stereo unspecified), for which the growth inhibition was 89.3% (active).

Turning to `COc1ccc(Oc2ccccc2N)cc1`, the growth inhibition was 83.7% (active).

In the case of `O=C1C(Cl)=C(Cl)C(Cl)(Cl)C(Cl)=C1Cl`, the growth inhibition was 60.4% (inactive) and 64.4% (inactive).

On to `CCCCCCCCCCCC(=O)CN1CCOCC1`, for which the growth inhibition is 98.9% (active).

Turning to `CCC(C)(C)c1cc(O)c(C(C)(C)CC)cc1O`, the growth inhibition was 0.35% (inactive) and 93.2% (active).

Turning to `CC[C@](O)(CC(=O)O[C@H]1C(=O)O[C@@H]2C[C@H]3C(C)=CC(=O)[C@@H](O)[C@]3(C)[C@H]3[C@@]4(O)OC[C@]32[C@@H]1[C@@H](C)[C@H]4O)C(C)C`, the growth inhibition was 88.9% (active).

For `Nc1ccccc1Oc1ccc(Cl)cc1Cl`, the growth inhibition is 92% (active).

For `O=C1Nc2ccccc2C1(O)C/C(=N/O)c1ccc2ccccc2c1` (stereo unspecified), the growth inhibition is 35.1% (inactive).

In the case of `NNC(=O)c1ccc(NC(=O)CSc2nc3ccccc3s2)cc1`, the growth inhibition is 92.7% (active).

With `C[C@H]1CC[C@H]([C@@H](C)[C@H]2[C@@H](O)C[C@H]3[C@@H]4CC[C@H]5C[C@@H](O)CC[C@]5(C)[C@H]4CC[C@]23C)NC1`, the growth inhibition was 91.3% (active) and 88.7% (active).

In the case of `CC(C)(c1ccc(O)cc1)c1ccc(O)cc1`, the growth inhibition was 69.5% (inactive) and 77.6% (active).

Turning to `O=C1/C(=C/c2ccc(Cl)cc2)CNC/C1=C\c1ccc(Cl)cc1`, the growth inhibition is 76.7% (active) and 86.2% (active).

For `CCN(CC)c1ccc(/C=C/c2ccnc3ccccc23)cc1`, the growth inhibition is 99% (active) and 98.3% (active).

Turning to `Oc1ccc(/C=N/NC(=S)NN2CCOCC2)nc1`, the growth inhibition was 87% (active).

Take `COc1ccc(-c2c(C#N)c(-c3ccc(C)cc3)n(NS(=O)(=O)c3ccccc3)c(=O)c2C#N)cc1`: the growth inhibition was 40.5% (inactive).

As for `c1ccc(-c2[nH]c3ccccc3c2-c2ccccn2)cc1`, the growth inhibition was 91.8% (active).

Consider `Nc1cc2c(cc1Cl)[nH]c(=O)c1cc(Cl)ccc12`, for which the growth inhibition is 86.2% (active).

Turning to `C1=C(c2ccccc2)N(CCc2ccccc2)C(c2ccccc2)=CN1Cc1ccccc1`, the growth inhibition was 98.4% (active).

Turning to `COC(=O)c1nnn(-c2ccc(S(N)(=O)=O)cc2)c1N`, the growth inhibition is 36.6% (inactive).

Consider `O=C1C(CN2CCOCC2)CCCC1CN1CCOCC1` (stereo unspecified), for which the growth inhibition is 12.2% (inactive) and 1.25% (inactive).

For the molecule `c1ccc(-c2nc3ccccc3[nH]2)cc1`, the growth inhibition was 6.4% (inactive) and 34.6% (inactive).

As for `O=Cc1cc([N+](=O)[O-])cc(CCl)c1O`, the growth inhibition is 20.7% (inactive).

As to `COC(=O)[C@]1(C)CCC[C@]2(C)c3ccc(C(C)C)cc3CC[C@@H]12`, the growth inhibition was -12.8% (inactive) and 98.4% (active).

For the molecule `CCOC(=O)c1ccc(NCc2ccc3ccccc3n2)cc1`, the growth inhibition is 71.6% (active).

Take `CCCCCCCCCCCCCCCC(=O)NCC[N+](C)(C)C`: the growth inhibition was 99.5% (active).

In the case of `OC(c1nc2ccccc2[nH]1)C(O)C(O)C(O)c1nc2ccccc2[nH]1` (stereo unspecified), the growth inhibition is -8.95% (inactive) and 19.2% (inactive).

Regarding `O=[N+]([O-])c1ccc(N/N=C(/C=N/Nc2ccc([N+](=O)[O-])cc2)C(O)C(O)C(O)CO)cc1` (stereo unspecified), the growth inhibition was 97.7% (active) and 97.2% (active).

As to `c1ccc2c(c1)CNc1ccccc1-2`, the growth inhibition was 48% (inactive).

A short description of a further test: NCI Yeast Anticancer Drug Screen. Data for the mec2-1 strain (AID 157). The following applies: S. cerevisiae mec2-1 strain, at 5.0 µM (retest, dose inferred, filed as 0.5), stronger effect = higher value. Summed up: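 Growth inhibition is read against vehicle-treated controls after compound exposure of the mec2-1 yeast strain, which is defective in DNA damage repair or cell cycle control.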
With `COc1ccc2[nH]c3c(C)c4ccncc4c(C)c3c2c1`, the growth inhibition is 40% (inactive).

Take `CC(=O)OC1OC(CI)C(OC(C)=O)C(OC(C)=O)C1OC(C)=O` (stereo unspecified): the growth inhibition is -1% (inactive).

As to `Cc1cc(NS(=O)(=O)c2ccc(N=Nc3cc(N=Nc4ccc(S(=O)(=O)Nc5cc(C)nc(C)n5)cc4)c4c(NC(=O)C(Cl)Cl)cccc4c3OC(=O)C(Cl)Cl)cc2)nc(C)n1` (tested in a mixture with another compound), the growth inhibition was 15% (inactive).

`Oc1cc2c(cc1C(c1ccc3c(c1)OCO3)N1CCN(C(c3ccc4c(c3)OCO4)c3cc4c(cc3O)OCO4)CC1)OCO2` (stereo unspecified): the growth inhibition is -1% (inactive).

As to `O=[N+]([O-])c1ccc(N/N=C/CC(O)(C(F)(F)F)C(F)(F)F)c([N+](=O)[O-])c1`, the growth inhibition was -1% (inactive).

Take `CCCc1cc(=O)oc2c3c(c4c(c12)OC(C)(C)CC4)O[C@@H](C)[C@H](C)[C@H]3O`: the growth inhibition was -20% (inactive).

As to `O=Cc1cc(Br)ccc1O`, the growth inhibition was 7% (inactive) and 4% (inactive).

Consider `Cc1n(-c2ccccc2)c2c([n+]1Cc1ccc([N+](=O)[O-])cc1)C(=O)c1ccccc1C2=O`, for which the growth inhibition is -7% (inactive).

Regarding `Nc1ncnc2c1ncn2CCCl`, the growth inhibition was -2% (inactive).

Turning to `CN(C)CCCN=c1c2ccccc2n(O)c2cccc([N+](=O)[O-])c12`, the growth inhibition is 23% (inactive).

Regarding `CCOc1ccc2ccccc2c1C(Cc1ccc(Cl)cc1)NCCO` (stereo unspecified), the growth inhibition was -2% (inactive).

Take `COc1ccc(Oc2ccccc2N)cc1`: the growth inhibition was -1% (inactive).

Regarding `O=C1C(Cl)=C(Cl)C(Cl)(Cl)C(Cl)=C1Cl`, the growth inhibition was 24% (inactive) and 42% (inactive).

With `CCCCCCCCCCCC(=O)CN1CCOCC1`, the growth inhibition is 25% (inactive).

Turning to `CCC(C)(C)c1cc(O)c(C(C)(C)CC)cc1O`, the growth inhibition was 3% (inactive).

Turning to `CC[C@](O)(CC(=O)O[C@H]1C(=O)O[C@@H]2C[C@H]3C(C)=CC(=O)[C@@H](O)[C@]3(C)[C@H]3[C@@]4(O)OC[C@]32[C@@H]1[C@@H](C)[C@H]4O)C(C)C`, the growth inhibition was 35% (inactive).

As for `Nc1ccccc1Oc1ccc(Cl)cc1Cl`, the growth inhibition was 37% (inactive).

`O=C1Nc2ccccc2C1(O)C/C(=N/O)c1ccc2ccccc2c1` (stereo unspecified): the growth inhibition was 27% (inactive).

`NNC(=O)c1ccc(NC(=O)CSc2nc3ccccc3s2)cc1`: the growth inhibition is 6% (inactive).

As for `C[C@H]1CC[C@H]([C@@H](C)[C@H]2[C@@H](O)C[C@H]3[C@@H]4CC[C@H]5C[C@@H](O)CC[C@]5(C)[C@H]4CC[C@]23C)NC1`, the growth inhibition is 19% (inactive) and 2% (inactive).

For `CC(C)(c1ccc(O)cc1)c1ccc(O)cc1`, the growth inhibition was 10% (inactive) and 3% (inactive).

With `O=C1/C(=C/c2ccc(Cl)cc2)CNC/C1=C\c1ccc(Cl)cc1`, the growth inhibition is 76% (active) and 48% (inactive).

Consider `CCN(CC)c1ccc(/C=C/c2ccnc3ccccc23)cc1`, for which the growth inhibition is -3% (inactive) and 1% (inactive).

With `Oc1ccc(/C=N/NC(=S)NN2CCOCC2)nc1`, the growth inhibition was 36% (inactive).

For `COc1ccc(-c2c(C#N)c(-c3ccc(C)cc3)n(NS(=O)(=O)c3ccccc3)c(=O)c2C#N)cc1`, the growth inhibition is 42% (inactive).

As for `c1ccc(-c2[nH]c3ccccc3c2-c2ccccn2)cc1`, the growth inhibition was -2% (inactive).

As for `Nc1cc2c(cc1Cl)[nH]c(=O)c1cc(Cl)ccc12`, the growth inhibition was 27% (inactive).

For `C1=C(c2ccccc2)N(CCc2ccccc2)C(c2ccccc2)=CN1Cc1ccccc1`, the growth inhibition was 1% (inactive).

With `COC(=O)c1nnn(-c2ccc(S(N)(=O)=O)cc2)c1N`, the growth inhibition was -4% (inactive).

As to `O=C1C(CN2CCOCC2)CCCC1CN1CCOCC1` (stereo unspecified), the growth inhibition is 4% (inactive).

As to `c1ccc(-c2nc3ccccc3[nH]2)cc1`, the growth inhibition was -3% (inactive).

Regarding `O=Cc1cc([N+](=O)[O-])cc(CCl)c1O`, the growth inhibition is -52% (inactive).

On to `COC(=O)[C@]1(C)CCC[C@]2(C)c3ccc(C(C)C)cc3CC[C@@H]12`, for which the growth inhibition was 6% (inactive).

On to `CCOC(=O)c1ccc(NCc2ccc3ccccc3n2)cc1`, for which the growth inhibition is -11% (inactive).

As for `CCCCCCCCCCCCCCCC(=O)NCC[N+](C)(C)C`, the growth inhibition is 52% (inactive).

On to `OC(c1nc2ccccc2[nH]1)C(O)C(O)C(O)c1nc2ccccc2[nH]1` (stereo unspecified), for which the growth inhibition is -25% (inactive).

As for `O=[N+]([O-])c1ccc(N/N=C(/C=N/Nc2ccc([N+](=O)[O-])cc2)C(O)C(O)C(O)CO)cc1` (stereo unspecified), the growth inhibition is 48% (inactive) and 55% (inactive).

Turning to `c1ccc2c(c1)CNc1ccccc1-2`, the growth inhibition is -10% (inactive).

The values are drawn from PubChem BioAssay (NCI).
